Measurements published in PubChem BioAssay (NCATS).
Results filed as inconclusive are left out. Values without a mark were called inactive. Active and inactive are the calls of the source. Calls come from the whole dose curve; as a rule, active = well fitted inhibition curve with a large enough effect; inconclusive = small, poorly fitted or top-dose-only effect; inactive = flat fitted curve, though single readings scatter.

Experiments:
CRL-7250 = normal cell line; experiment: Cytotoxic Profiling of Annotated Libraries Using Quantitative High-Throughput Screening (AID 1296008); details: Five cell lines viability, CellTiter-Glo ATP luminescence, 48-72 h; max response: active compounds read low; note: potency is the fitted concentration of half-maximal effect; for max response: % is set by controls: 0 for no effect and ±100 for the full control effect
In short: (§1)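 Compounds were pin-transferred onto cells and incubated 48 or 72 hr at 37 degree Celsius, 95% humidity. CellTiter-Glo was added, plates sat 10 min at room temperature, then ATP-coupled luminescence was imaged as the viability read-out.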

HEK293 = experiment: as above; details: Five cell lines viability, CellTiter-Glo ATP luminescence, 48-72 h; max response: active compounds read low
In short: as §1

HaCat [1] = experiment: as above; details: Five cell lines viability, CellTiter-Glo ATP luminescence, 48-72 h; max response: active compounds read low
In short: as §1

NIH3T3 = experiment: as above; details: Five cell lines viability, CellTiter-Glo ATP luminescence, 48-72 h; max response: active compounds read low
In short: as §1

HACAT [2] = experiment: qHTS assay to identify novel small-molecules to repurpose for Merkel cell carcinoma treatment (AID 1296009); details: MCC and control cell lines, CellTiter-Glo viability, 72 h; at 44.8 µM (top of the series) unless noted
In short: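 Viability readout: ATP luminescence (CellTiter-Glo) after 72 hr drug exposure at 37 degree celsius. Dose-response format was 8 points for NPC and 11 points for MIPE; data normalized to in-plate controls.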
Note: nearly all actives have a fitted effect of over 60% in size.

SMILES: C=CC(=O)Nc1cccc(Nc2nc(Nc3ccc(NC4CN(CCF)C4)cc3OC)ncc2C(F)(F)F)c1
- Potency (CRL-7250): 7.31 µM (active)
- Potency (HEK293): 8.2 µM (active)
- Potency (HaCat [1]): 3.66 µM (active)
- Potency (NIH3T3): 13 µM (active)

SMILES: COc1c(C)cnc(Cn2cc(C#CCC(C)(C)O)c3c(Cl)nc(N)nc32)c1C
- Potency (CRL-7250): 0.259 µM (active)
- Potency (HEK293): 0.0517 µM (active)
- Potency (HaCat [1]): 0.0731 µM (active)
- Potency (NIH3T3): 0.206 µM (active)

SMILES: C=C[C@@]12COC(=O)C(=C)[C@@H]1[C@@H](O)[C@H](C(=C)C(=O)OC)[C@@H](O)C2
- max response (CRL-7250): -65.9%
- max response (HEK293): -86.5%
- max response (HaCat [1]): -29%
- max response (NIH3T3): -16.2%

SMILES: CC[C@@H](Nc1c(Nc2cccc(C(=O)N(C)C)c2O)c(=O)c1=O)c1cc(C(C)C)co1
- max response (CRL-7250): 4.29%
- max response (HEK293): -14.3%
- outcome (HaCat [1]): inactive
- max response (NIH3T3): -6.94%
- outcome (HACAT [2]): inactive

SMILES: COc1ccc(C[C@H]2COC(=O)[C@@H]2Cc2ccc(O[C@@H]3O[C@H](CO)[C@@H](O)[C@H](O)[C@H]3O)c(OC)c2)cc1OC
- Potency (CRL-7250): 0.893 µM (active)
- Potency (HEK293): 1.78 µM (active)
- max response (HaCat [1]): -11.8%
- max response (NIH3T3): -30.4%

SMILES: CCCCCCOC(=O)/N=C(\N)c1ccc(NCc2nc3cc(C(=O)N(CCC(=O)OCC)c4ccccn4)ccc3n2C)cc1
- max response (CRL-7250): -1.92%
- Potency (HEK293): 18.4 µM (active)
- max response (HaCat [1]): -18.9%
- max response (NIH3T3): -4.93%

SMILES: O=C(Nc1ccc(Cl)cc1)C1CCCN(C(=O)c2cccc(-c3ccco3)c2)C1 (centres undefined)
- Potency (CRL-7250): 13 µM (active)
- Potency (HEK293): 18.4 µM (active)
- max response (HaCat [1]): -30%
- max response (NIH3T3): -26.4%
